From PMC5540273 (PLoS ONE, 2017)

Tests used:
[1] = system: T1, JNK2
T1 construct: gene MAPK9

[2] = system: LATS1
[3] = system: LATS2
[4] = system: LCK
[5] = system: LYN
[6] = system: LIMK2
[7] = system: LTK
[8] = system: T2, LOK
T2 construct: gene STK10

[9] = system: T3, LZK
T3 construct: gene MAP3K13

[10] = system: MAK
[11] = system: MET
[12] = system: MAPKAPK2
[13] = system: MARK3
[14] = system: T4, MEK1
T4 construct: gene MAP2K1

[15] = system: MKNK1
[16] = system: T5, MLCK
T5 construct: gene MYLK3
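Also: kd values determined as follow-up on hits from a single-replicate KINOMEscan panel screen.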

`COC(=O)c1c(-c2ccccc2)c2cc(Cl)ccc2c(=O)n1Cc1ccc(S(C)(=O)=O)cc1` gave a Kd [1] of 0.044 µM.
With `CN1CCC(n2cnc(-c3ccc(F)cc3)c2-c2ccnc(NC3CCNCC3)n2)CC1` [SB-229482] the Kd [1] was 0.17 µM.
Work on `COc1ccc(-c2oc3ncnc(N)c3c2-c2ccc(OC)cc2)cc1` [SB-589132] yielded a Kd [2] greater than 10 µM.
Compound `CCc1nc(-c2cccc(C)c2)c(-c2ccnc(NC(=O)c3ccccc3)c2)s1` has a Kd [3] greater than 10 µM.
`COc1cc2c(Nc3cccc(NC(=O)c4ccccc4)c3)ncnc2cc1OCCCN1CCOCC1` [GSK223810] showed a Kd [4] of 0.39 µM and a Kd [5] of 0.13 µM.
`Cc1ccc(NC(=O)c2cccc(C#N)c2)cc1-c1ccc(C(=O)Nc2ccncc2)cc1` [GSK1398463] was tested, and the Kd [4] was 0.56 µM.
Compound `CNc1nccc(-c2c(-c3ccc(F)cc3)ncn2CCCN2CCOCC2)n1` [SB-222516] has a Kd [6] greater than 10 µM.
With `CCCc1ccc(S(=O)(=O)NC2CCN(c3ccnc(Nc4ccc(OC)cc4)n3)C2)cc1` (stereo not shown) [GSK1379737] the Kd [6] was greater than 10 µM and the Kd [7] was 8.7 µM.
For `COc1cc2ncnc(Nc3ccc(OCc4ccccc4Br)c(Cl)c3)c2cc1OC.Cl` [GI261590], the Kd [8] was 2 µM.
Compound `Oc1ccc2ncnc(Nc3ccc(OCc4ccccc4)cc3)c2c1` [GI262866] has a Kd [7] greater than 10 µM.
With `Fc1cccc(COc2ccc(Nc3ncnc4sc(-c5ccc[nH]5)cc34)cc2Cl)c1` [GW707818] the Kd [9] was greater than 10 µM.
For `c1ccc(-c2ccc3c(-c4ccnc(Nc5ccc6c(c5)OCCO6)n4)cnn3n2)cc1` [GW818941], the Kd [10] was greater than 10 µM and the Kd [11] was greater than 10 µM.
`O=C(NCCCN1CCCC1=O)c1cnc(NCc2cc(Cl)ccc2Cl)nc1NC1CCNCC1` showed a Kd [10] greater than 10 µM.
Work on `Cn1cc(-c2ccc3c(c2)CCN3C(=O)Cc2cccc(C(F)(F)F)c2)c2c(N)ncnc21` [GSK2606414] yielded a Kd [12] greater than 10 µM.
Work on `CCn1c(-c2ccncc2)nc2cnccc21` [SB-735216] yielded a Kd [13] greater than 10 µM.
`CC(C)(C)OC(=O)NC1CCCN(c2cc(-c3ccc4c(N)n[nH]c4c3)nc(N)n2)C1` (stereo not shown) [GSK2286096] gave a Kd [14] greater than 10 µM.
`C[C@H]1CC[C@@H](C(=O)Nc2ccccc2)CN1c1cc(-c2ccc3c(N)n[nH]c3c2)nc(N)n1` [GSK2283293] gave a Kd [11] greater than 10 µM.
In the case of `CSc1ccc(NC2=C(c3ccccc3Cl)C(=O)NC2=O)cc1` [SB-342411], the Kd [15] is reported as greater than 10 µM.
`Nc1n[nH]c2nnc(-c3ccccc3)cc12` [SB-517389] gave a Kd [16] greater than 10 µM.
